This is one part of a sample in which hits are shown more often than they occur.
Shiga inhibitor = Shiga toxin inhibition | AID 2315 | 290,000 compounds, 9.2% hits | inhibition, % at 38.7 µM | Vero cells, Shiga toxin protein synthesis inhibition reporter; in the data active means inhibition mostly above about 28%, no sharp cut-off; inactive means mostly below about 43%; further: 0% is about no effect
CHX counter = affects cycloheximide protein synthesis inhibition readout, counter-screen; cell reporter, cycloheximide protein synthesis inhibition counterscreen; 300,000 compounds, 12% hits; max response, %; in the data active means max response mostly above about 13%, no sharp cut-off; inactive means mostly below about 14%; further: read at 38.3 µM for the half of the compounds with a filed dose; 0% is about no effect
MARV entry inh = Marburg virus entry inhibition | Marburg virus pseudotyped entry inhibition, cell reporter | Potency, µM (doses to about 37.8 µM), without a hit: top-dose activity change, negative = inhibition, actives largely listed as inhibitors | 300,000 compounds, 1.8% hits | AID 540276; calls by dose curve; tested in HEK293 cells; further: potency means the concentration at half of the fitted maximal effect; on the % scale 0 is the no-effect control and ±100 the full control effect
LASV entry inh = blocks Lassa virus binding to or entry into cells; Lassa virus pseudotype entry inhibition, cell reporter; Potency, µM (series often up to 37.9 µM), for inactives: at the top dose activity change, negative = inhibition, most hits filed as inhibitors; 300,000 compounds, 1.2% hits; calls by dose curve; tested in HEK293 cells; further: potency means the concentration at half of the fitted maximal effect; on the % scale 0 is the no-effect control and ±100 the full control effect; nearly all actives have a fitted effect of over 50% in size
VACV Venus inh = vaccinia inhibition (Venus reporter) | Vaccinia virus Venus reporter expression, fluorescence | Potency, µM (titrated, usually from 36.5 µM), without a hit: at the highest dose activity change, negative = inhibition, hits mostly inhibitors | 330,000 compounds, 0.46% hits | AID 720580; calls by dose curve; tested in A549 cells; further: potency means the concentration at half of the fitted maximal effect; on the % scale 0 is the no-effect control and ±100 the full control effect; nearly all actives have a fitted effect of over 30% in size
Vaccinia mCherry = inhibitors of vaccinia virus infection (mCherry reporter signal). Vaccinia virus mCherry reporter infection, fluorescence. Potency, µM (titrated, usually from 36.5 µM), inactives show at the top dose activity change, negative = inhibition, most hits filed as inhibitors. 310,000 compounds, 0.63% hits; calls by dose curve; tested in A549 cells; further: potency means the concentration at half of the fitted maximal effect; on the % scale 0 is the no-effect control and ±100 the full control effect; nearly all actives have a fitted effect of over 35% in size
Active calls of the source: *; i = inactive; ? = inconclusive; · = no result shown; + = active, no number; [ ] = another dose, or the depositor's remark.

SMILES	Shiga inhibitor	CHX counter	MARV entry inh	LASV entry inh	VACV Venus inh	Vaccinia mCherry
O=C(O)c1cc(-c2ccc(N3CCOCC3)cc2)nn1-c1ccc(F)cc1F	-9	1	0%[46.1 µM]	11%[46.1 µM]	-9%	-8%
CSC(=S)N/N=C/c1ccccc1	27*	25*	13%[46.1 µM]	29%[46.1 µM]	-15%	-20%
COc1ccc(COC(=O)c2c(C)nn(-c3ccccc3)c2Cl)cc1	39*	22*	27%[46.1 µM]	?	4%	-7%
CCCOc1ccc(C(=O)CCC(=O)OCC(=O)Nc2ccc(OCC)cc2)cc1	21	7	·	·	·	·
O=[N+]([O-])c1cccc(-c2cc3ccccc3[nH]2)c1	23	27*	·	·	·	·
CCN(CC)S(=O)(=O)c1ccc2oc(Nc3ccccc3)nc2c1	79*	30*	?	4%[46.1 µM]	6%	?
CCc1cccc(NC(=O)CCS(=O)(=O)c2ccc(C)cc2)c1	·	·	·	?	-9%	-3%
Cc1ccc(CNc2ncnc3sc(C(=O)N4CCC[C@H]4C(N)=O)c(C)c23)o1	·	·	·	·	-2%	-8%
Cc1nc2cccc(C(=O)Oc3ccc([N+](=O)[O-])cc3)c2o1	-5	4	-10%[46.1 µM]	?	-7%	-5%
O=C(Nc1ccc(Oc2cccnc2)cc1)c1ccc([N+](=O)[O-])cc1	-2	9	2%[46.1 µM]	0%	-14%	i
CCOC(=O)c1cn(-c2ccccc2)nc1-c1cccnc1	50*	37*	?	3%	-14%	-1%
Cn1c(=O)c2c(SCC(=O)NCc3ccco3)nc(-c3ccccc3F)nc2n(C)c1=O	·	·	·	11%[46.1 µM]	-13%	0%
N#Cc1cnc(NOCc2ccc(Cl)cc2)nc1	15	2	3%	10%	-12%	-2%
CCOc1ccc(C(=O)NCC(c2cccs2)N(C)C)cc1OCC (stereo unspecified)	-6	2	-43%	8%	-25%	i
Cc1ccc(C(=O)CCS(=O)(=O)c2ccc(F)cc2)cc1	26*	25*	·	·	·	·
COC(=O)c1cccc(NC(=O)c2cc3ccccc3o2)c1	35*	29*	·	·	·	·
Cc1ccccc1OCCn1cnc2c(N)ncnc21	15	11*	11%	30%	-21%	·
O=C(CSCc1ccccc1)N1CCN(c2ccc(F)cc2)CC1	21	45*	1%	5%	-18%	i
O=C(N/N=C/c1cccc([N+](=O)[O-])c1)c1cccc(Br)c1	24	22*	-14%	0%	·	·
CC(CCc1ccccc1)NC(=O)c1ccc(C(=O)NC(C)CCc2ccccc2)cc1 (stereo unspecified)	-12	-2	?	?	-6%	-7%
CN1CCSc2ccc(C(=O)NCc3ccccc3F)cc21	35*	28*	18%[46.1 µM]	·	-19%	-18%
CNS(=O)(=O)c1cccc(C(=O)OCc2csc(-c3ccccc3)n2)c1	63*	33*	?	?	-23%	-20%
CC(C)CCNC(=O)c1csc2c1CCCCC2	55*	47*	19%[46.1 µM]	-1%	-7%	i
CC1(C)SC2c3ccccc3C(=O)N2C1C(=O)O (stereo unspecified)	·	·	16%	10%[46.1 µM]	-6%	i
Cc1cc(C)c2nc(N3CCC(C(=O)NCc4cccnc4)CC3)sc2c1	86*	21*	·	·	·	·
SMILES	Shiga inhibitor	CHX counter	MARV entry inh	LASV entry inh	VACV Venus inh	Vaccinia mCherry
O=C(OC1CNC(C#Cc2cc3ncnc(Nc4ccc(OCc5cccc(F)c5)c(Cl)c4)c3s2)C1)N1CCOCC1 (stereo unspecified)	·	·	·	2.8µM*	·	·
CCCCC1(CCCC)C(=O)NC(=Nc2cccc(C)c2)NC1=O	25	5	14%	-2%	10µM*	?
CC1CCCC(C)N1C(=O)CSc1nnc(C2CCCCC2)o1 (stereo unspecified)	93*	46*	-10%	-12%	-12%	i
COCCN(C(=O)CCl)C(C(=O)NC1CCCCC1)c1ccccc1C (stereo unspecified)	2	2	8.9µM*	?	?	?
N/C(Cc1nc(-c2ccc(Cl)cc2)cs1)=N\O	·	·	6%	·	·	·
COc1ccc(C(=O)NNC(=O)OC(C)(C)C)cc1	-8	1	·	·	2%	-11%
Cc1ccc(/C=N/N=C/c2ccc(C)s2)s1	+	71*	?	?	-7%	-13%
O=C(NCC(=O)N1CCCC1)c1ccccc1F	53*	20	?	4%	8%	46%
CC(=O)Nc1ccc(S(=O)(=O)NC2(C(F)(F)F)C(=O)Nc3c2c(=O)[nH]c(=O)n3-c2ccc(C)cc2)cc1 (stereo unspecified)	·	·	-4%[46.1 µM]	-6%[46.1 µM]	6%	-4%
O=C(/C=C/c1ccccc1)c1ccccc1	125*	45*	-4%	0%	-6%	-5%
O=C(Nc1cccnc1)c1c(F)cccc1F	1	7	4%	-28%[14.3 µM]	-12%	i

Source: PubChem BioAssay (National Center for Advancing Translational Sciences (NCATS))
